Measurements from PubChem BioAssay AID488890 (Southern Research Specialized Biocontainment Screening …, 2010).
The campaign covered roughly 320,000 compounds. About 1,300 (0.41%) were called active. Not shown: some 3% with an inconclusive outcome. The rule behind the calls is not given here. Not all results are given here. Entries with a potency or affinity are not part of this list.

Experiment: growth inhibition of non-replicating M. tuberculosis (AID 488890);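 note: plate controls were DMSO cells for no effect and high antibiotic wells for full effect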
Conditions: Mycobacterium tuberculosis non-replicating, at 25 µM, stronger effect = higher value

Row | Compound | inhibition
1 | N#Cc1c[nH]n2c(=O)c3c(nc12)CCC3 | -2.17%
2 | O=c1c2c(nc3c(-c4cccc(Br)c4)c[nH]n13)CCCC2 | 76.9%
3 | Cc1[nH]n2c(=O)c3c(nc2c1-c1ccc(F)cc1)CCCC3 | 18.2%
4 | Cc1[nH]n2c(=O)c3c(nc2c1-c1cccc2ccccc12)CCC3 | 61.6%
5 | Cc1ccc(S(=O)(=O)/N=C(/Nc2ccc(F)cc2F)c2ccc(F)cc2)cc1 | -16.3%
6 | CC(Oc1ccc(Cl)cc1Cl)C(=O)Nc1ncccn1 (configuration not stated) | 61.7%
7 | Cc1cccc(C)c1OC(=O)CCN1C(=O)C2C3C=CC(C4CC34)C2C1=O (configuration not stated) | 67.5%
8 | Cc1ccc(SCC(=O)NCC2COc3ccccc3O2)cc1 (configuration not stated) | 29.9%
9 | Cc1ccc2oc(=O)c(/C=C(\O)C(C)(C)C)nc2c1 | -1%
10 | CCS(=O)(=O)CCSc1nc2ccccc2o1 | -14.9%
11 | CC(C)(C)/C(O)=C/c1nc2ccccc2[nH]c1=O | -2.24%
12 | c1ccc2oc(CCc3nc4ccccc4o3)nc2c1 | -3.04%
13 | C/C(O)=C/c1nc2ccccc2[nH]c1=O | 1.47%
14 | Cc1ccc2oc(=O)c(/C=C(\O)CC(C)C)nc2c1 | -17.2%
15 | Cc1ccc(C(=O)CN2C(=O)NC3(CCCCCC3)C2=O)c(C)c1 | -9.85%
16 | CCOc1ccc(-c2nnc3sc(COc4ccc(Cl)cc4)nn23)cc1 | -1.47%

Row | Compound | inhibition
17 | CS(=O)(=O)Nc1cccc(C2=NN(C(=O)c3ccccc3Cl)C(c3ccccc3O)C2)c1 (configuration not stated) | 30.8%
18 | CC1CCN(S(=O)(=O)c2cccc(C(N)=O)c2)CC1 | 0.16%
19 | CCn1c(CCCCc2n[nH]c(=S)n2CC)n[nH]c1=S | -11.8%
20 | CC(=O)Nc1ccc(NC(=O)C2CCN(C(=O)NC3CCCCC3)CC2)cc1 | -3.9%
21 | Cn1nc(C(=O)NNC(=O)C2CSC3(C)CCC(=O)N23)c2ccccc2c1=O (configuration not stated) | -11.1%
22 | O=C(NCCCn1ccnc1)c1cc2cc([N+](=O)[O-])ccc2oc1=O | -4.48%
23 | Cc1ccc2[nH]c(C)c(CCNC(=O)c3c(N)no[n+]3[O-])c2c1 | 28.6%
24 | COC(=O)c1ccc(-c2csc(NC(=O)C3=COCCO3)n2)cc1 | 34.1%
25 | CC(C)NC(=O)c1cc(=O)n(C)c(=O)n1C | 1.53%
26 | Cc1nn(C)c(Oc2ccc(Cl)cc2)c1C(=O)O | 5.18%
27 | O=S(=O)([N-]c1nc2ccccc2nc1-n1cc[n+](Cc2ccccc2)c1)c1ccc(Br)cc1 | 8.51%
28 | Cc1cccn2c(=O)c3cc(C(=O)N4CC(C)CC(C)C4)sc3nc12 (configuration not stated) | 0.79%
29 | Cn1c(=O)[nH]c(=O)c2c1nc(N)n2Cc1ccccc1 | -16.3%
30 | CC(C)Cn1c(NCCN(C)C)nc2c1c(=O)[nH]c(=O)n2C | -11.4%
31 | CSc1nc2c(c(=O)[nH]c(=O)n2C)n1Cc1ccccc1 | 4.61%
32 | Cc1cc(C)n(-c2nc3c(c(=O)[nH]c(=O)n3C)n2CC(C)C)n1 | 0.87%
